Reference: PubChem BioAssay (Tox21)
Inconclusive results are not listed. The source made the active and inactive calls. Unless noted, calls come from the whole dose curve.

Tests used:
[1] = Nuclear factor erythroid 2-related factor 2/antioxidant responsive element (Nrf2/ARE) small molecule agonists: qHTS cell viability counter screen in human keratinocytes (AID 1919968; active = well fitted curve in the direction sought with a large enough effect in the repeat runs; an effect the other way counts as inactive or inconclusive; note: nearly all actives have a fitted effect of over 55% in size)
Method in brief: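 HaCaT ARE reporter line, 1,500 cells/well; 5 h settle, 37 C/5% CO2; cpd in DMSO pinned; 23 h exposure; CellTiter-Fluor, 1 h; fluorescence.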

[2] = Nuclear factor erythroid 2-related factor 2/antioxidant responsive element (Nrf2/ARE) small molecule agonists: luciferase reporter gene qHTS assay in human keratinocytes (AID 1919969); note: nearly all actives have a fitted effect of over 35% in size
[3] = target: Gonadotropin-releasing hormone receptor (Homo sapiens) (UniProt P30968); experiment: Human gonadotropin-releasing hormone receptor (GnRHR) small molecule agonists, calcium flux assay in GnRHR-HEK293 cells (AID 1920063); note: nearly all actives have a fitted effect of over 35% in size
Method in brief: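 GnRHR-HEK293, 1500 cells/well, 18 h 37 C/5% CO2; Ca dye 1 h 37 C; cpd pinned (DMSO), agonist mode; kinetic FL 480/540, 3 min, 1 s reads; 15 conc, n=3.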

[4] = target: KiSS-1 receptor (Homo sapiens) (UniProt Q969F8); experiment: Human kisspeptin (KISS1R) small molecule agonists, calcium flux assay in KISS1R-HEK293 cells (AID 1920064; active = well fitted curve in the direction sought with a large enough effect in the repeat runs; an effect the other way counts as inactive or inconclusive)
Method in brief: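 Stable human KISS1R HEK293 line; 18 h plating, 37 C/5% CO2; calcium dye 1 h 37 C; compound pin transfer; kinetic fluorescence Ex/Em 480/540, 3 min.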

[5] = G protein-coupled receptor (GPCR) small molecule agonists, calcium flux assay: HEK293 wild type cell line counter screen (AID 1920065)
Method in brief: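 Kinetic fluorescence at Ex/Em 480/540, recorded every second over 3 min, served as the read-out after compound addition. Each compound was tested at 15 concentrations in triplicate on cells pre-loaded with calcium dye for 1 h.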

[6] = p53 small molecule agonists, cell-based qHTS assay with human liver microsomes: qHTS cell viability counter screen (AID 1963579); note: nearly all actives have a fitted effect of over 45% in size
Method in brief: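 Seed p53RE-bla cells at 4,000 per well; incubate 5 h at 37 C; add compound, human liver microsomes and NADPH; incubate 16 h at 37 C; add CellTiter-Glo; after 30 min at room temperature, read luminescence.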

[7] = p53 small molecule agonists, cell-based qHTS assay with rat liver microsomes: qHTS cell viability counter screen (AID 1963580); note: nearly all actives have a fitted effect of over 45% in size
Method in brief: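 Intracellular ATP, by CellTiter-Glo luminescence, defines viability. HCT-116 p53RE-bla cells, 4,000 per well, were compound-treated in the presence of rat liver microsomes and NADPH for 16 h at 37 C.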

[8] = p53 small molecule agonists, cell-based qHTS assay: qHTS cell viability counter screen (AID 1963581); note: nearly all actives have a fitted effect of over 45% in size
Method in brief: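 HCT-116 p53RE-bla cells, 4,000/well, plated 5 h before compound pin transfer; 16 h at 37 C; bla substrate 2 h RT; then CellTiter-Glo, 30 min RT, luminescence.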

[9] = target: 5-hydroxytryptamine receptor 2A (Homo sapiens) (UniProt P28223); experiment: 5-hydroxytryptamine receptor 2A (HTR2A) small molecule antagonists, cell-based qHTS assay (AID 1963586); note: nearly all actives have a fitted effect of over 45% in size
Method in brief: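 Antagonist-mode intracellular calcium assay: DOI (4 nM) added after 5 min compound pre-incubation at room temperature to dye-loaded HTR2A-CHO cells. Fluorescence followed for 3 min, sampled every second.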

[10] = target: 5-hydroxytryptamine receptor 2A (Homo sapiens) (UniProt P28223); experiment: 5-hydroxytryptamine receptor 2A (HTR2A) small molecule agonists, cell-based qHTS assay (AID 1963587); note: nearly all actives have a fitted effect of over 30% in size
Method in brief: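 Kinetic calcium-flux fluorescence (2 min, 1 sec intervals) after compound addition in agonist mode. HTR2A-CHO cells were cultured 18 h, then dye-loaded 1 h at 37 C.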

[11] = target: Muscarinic acetylcholine receptor M1 (Homo sapiens) (UniProt P11229); experiment: Cholinergic receptor muscarinic 1 (CHRM1) small molecule antagonists, cell-based qHTS assay (AID 1963588); note: nearly all actives have a fitted effect of over 40% in size
Method in brief: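 CHRM1-CHO calcium-flux assay, antagonist mode. Cells were seeded 18 h, dye-loaded 1 h at 37 C and given compound for 5 min at RT, then acetylcholine was added at 50nM. FDSS fluorescence was read 3 min; 15 concentrations, three runs.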

[12] = target: Muscarinic acetylcholine receptor M1 (Homo sapiens) (UniProt P11229); experiment: Cholinergic receptor muscarinic 1 (CHRM1) small molecule agonists, cell-based qHTS assay (AID 1963589); note: nearly all actives have a fitted effect of over 35% in size
Method in brief: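 Human M1 in stable CHO line; 18 h plating, 1 h dye load 37 C; cpd added (agonist mode); Ca2+ fluorescence kinetic read, 1 s intervals; 15 conc, 3 runs.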

[13] = cAMP Responsive Elements (CRE) small molecule agonists, cell-based qHTS assay (AID 1963590)
Method in brief: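 HEK 293T CRE-bla, 2,000 cells/well, 18 h preincubation 37 C/5% CO2; cpds (DMSO) pinned, 3 h; LiveBLAzer B/G FRET substrate, 2 h RT.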

[14] = cAMP Responsive Elements (CRE) small molecule antagonists, cell-based qHTS assay (AID 1963591; active = well fitted inhibition curve with a large enough effect in the signal ratio in the repeat runs, not every such curve was filed as active; the % refers to the signal ratio)
Method in brief: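 Beta-lactamase reporter read by FRET substrate (LiveBLAzer B/G) after 2 h at room temperature. CRE-bla HEK293T cells had received compound plus 0.25 uM (final) NKH477 for 3 h at 37 °C.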

[15] = target: Beta-2 adrenergic receptor (Homo sapiens) (UniProt P07550); experiment: Adrenergic beta2 receptor (ADRB2) small molecule antagonists, cell-based qHTS assay (AID 1963592); note: series mostly up to about 92 µM; nearly all actives have a fitted effect of over 50% in size
Method in brief: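 Cells (CHO, stable ADRB2 overexpression) incubated 18-20hr at 37C; compounds added from DMSO; agonist mix (1nM isoproterenol, 100uM IBMX, 25uM Ro-20-1724) added; 0.5hr RT; d2-cAMP and anti-cAMP-cryptate added; 1hr RT; 665/615 nm read.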

[16] = target: D(2) dopamine receptor (Homo sapiens) (UniProt P14416); experiment: Dopamine D2 receptor (DRD2) small molecule agonists, cell-based qHTS assay (AID 1963594); note: nearly all actives have a fitted effect of over 35% in size
Method in brief: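 cAMP accumulation in DRD2-HEK293 cells measured by HTRF after 1 h detection; compounds added 10 min before NKH477 (200nM […]) forskolin-analogue stimulation, 30 min at room temperature, with Ro20-1724 present at 0.1 mM final.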

[17] = target: D(2) dopamine receptor (Homo sapiens) (UniProt P14416); experiment: Dopamine D2 receptor (DRD2) small molecule antagonists, cell-based qHTS assay (AID 1963595; active = well fitted inhibition curve with a large enough effect in the signal ratio in the repeat runs, with a control signal flat; the % refers to the signal ratio)
Method in brief: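 HEK293 cells stably expressing DRD2 were preincubated with 0.1 mM Ro20-1724, then with compound for 10 min at room temperature. Cells were stimulated with 200 nM NKH477 plus 12 nM quinpirole for 30 min, and cAMP was read by HTRF.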

[18] = target: Beta-2 adrenergic receptor (Homo sapiens) (UniProt P07550); experiment: Adrenergic beta2 receptor (ADRB2) small molecule agonists, cell-based qHTS assay (AID 1963593);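 note: CHO cells stably overexpressing human ADRB2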
Method in brief: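 CHO cells stably over-expressing ADRB2 were plated overnight at 37C, then dosed with compounds plus a stimulation mix containing 100uM IBMX and 25uM Ro-20-1724 for 0.5hr at room temperature. cAMP was measured by HTRF competition, 1hr.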

[19] = p53 small molecule agonists, cell-based qHTS assay (AID 1963582; active = well fitted activation curve with a large enough effect in the signal ratio in the repeat runs, not every such curve was filed as active; the % refers to the signal ratio)
Method in brief: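 Reporter line: p53RE-bla. Pre-incubation 5 h, 37 C, 5% CO2; compound (DMSO, pin tool) 16 h, 37 C; B/G FRET substrate 2 h RT; fluorescence intensity read.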

Measured: Potency

5-hydroxytryptamine receptor 2A (Homo sapiens), sequence (P28223 whole entry, looked up): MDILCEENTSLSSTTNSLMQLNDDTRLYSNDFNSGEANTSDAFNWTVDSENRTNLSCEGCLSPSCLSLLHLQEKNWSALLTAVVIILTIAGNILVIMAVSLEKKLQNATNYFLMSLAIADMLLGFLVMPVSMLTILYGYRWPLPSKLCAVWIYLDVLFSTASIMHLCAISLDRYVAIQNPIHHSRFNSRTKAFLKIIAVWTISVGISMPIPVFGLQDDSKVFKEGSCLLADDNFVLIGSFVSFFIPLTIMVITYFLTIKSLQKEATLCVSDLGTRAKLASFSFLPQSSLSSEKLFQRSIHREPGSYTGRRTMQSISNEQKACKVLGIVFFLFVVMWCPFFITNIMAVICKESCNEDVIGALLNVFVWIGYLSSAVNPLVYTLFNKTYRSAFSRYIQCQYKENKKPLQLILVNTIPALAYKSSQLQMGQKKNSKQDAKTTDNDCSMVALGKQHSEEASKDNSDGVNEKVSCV
Gonadotropin-releasing hormone receptor (Homo sapiens), sequence (P30968 whole entry, looked up): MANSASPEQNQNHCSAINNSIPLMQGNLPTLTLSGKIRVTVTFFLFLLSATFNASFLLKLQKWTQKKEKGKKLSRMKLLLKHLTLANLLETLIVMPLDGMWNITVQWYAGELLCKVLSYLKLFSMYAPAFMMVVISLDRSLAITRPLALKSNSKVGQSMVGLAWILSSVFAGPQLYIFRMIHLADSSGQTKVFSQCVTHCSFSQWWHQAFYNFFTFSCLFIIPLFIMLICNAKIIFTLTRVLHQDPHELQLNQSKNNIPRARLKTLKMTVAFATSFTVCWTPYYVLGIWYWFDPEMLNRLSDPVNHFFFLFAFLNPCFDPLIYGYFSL
Beta-2 adrenergic receptor (Homo sapiens), sequence (P07550 whole entry, looked up): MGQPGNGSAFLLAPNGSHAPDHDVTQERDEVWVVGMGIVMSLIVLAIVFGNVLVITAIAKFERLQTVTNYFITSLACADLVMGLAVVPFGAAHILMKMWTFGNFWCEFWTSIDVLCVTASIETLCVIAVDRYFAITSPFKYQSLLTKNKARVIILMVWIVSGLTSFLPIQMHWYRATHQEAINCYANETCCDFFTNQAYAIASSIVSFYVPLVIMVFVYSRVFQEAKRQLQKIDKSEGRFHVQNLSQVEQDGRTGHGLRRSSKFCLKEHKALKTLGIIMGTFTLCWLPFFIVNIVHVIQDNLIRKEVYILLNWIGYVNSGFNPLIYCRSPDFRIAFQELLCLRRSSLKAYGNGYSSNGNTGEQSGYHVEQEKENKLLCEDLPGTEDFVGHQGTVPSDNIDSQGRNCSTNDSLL
Muscarinic acetylcholine receptor M1 (Homo sapiens), sequence (P11229 whole entry, looked up): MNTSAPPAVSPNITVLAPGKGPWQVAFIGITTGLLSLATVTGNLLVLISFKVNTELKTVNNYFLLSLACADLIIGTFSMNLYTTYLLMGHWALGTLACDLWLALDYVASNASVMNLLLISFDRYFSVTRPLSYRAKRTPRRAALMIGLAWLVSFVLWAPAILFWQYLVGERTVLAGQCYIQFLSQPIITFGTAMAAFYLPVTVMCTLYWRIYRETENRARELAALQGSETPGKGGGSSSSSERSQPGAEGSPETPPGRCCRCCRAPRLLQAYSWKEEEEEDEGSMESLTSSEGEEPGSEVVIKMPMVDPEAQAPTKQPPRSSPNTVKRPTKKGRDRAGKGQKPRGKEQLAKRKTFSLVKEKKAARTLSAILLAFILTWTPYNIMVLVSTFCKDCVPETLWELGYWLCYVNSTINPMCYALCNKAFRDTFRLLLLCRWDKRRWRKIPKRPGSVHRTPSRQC
D(2) dopamine receptor (Homo sapiens), sequence (P14416 whole entry, looked up): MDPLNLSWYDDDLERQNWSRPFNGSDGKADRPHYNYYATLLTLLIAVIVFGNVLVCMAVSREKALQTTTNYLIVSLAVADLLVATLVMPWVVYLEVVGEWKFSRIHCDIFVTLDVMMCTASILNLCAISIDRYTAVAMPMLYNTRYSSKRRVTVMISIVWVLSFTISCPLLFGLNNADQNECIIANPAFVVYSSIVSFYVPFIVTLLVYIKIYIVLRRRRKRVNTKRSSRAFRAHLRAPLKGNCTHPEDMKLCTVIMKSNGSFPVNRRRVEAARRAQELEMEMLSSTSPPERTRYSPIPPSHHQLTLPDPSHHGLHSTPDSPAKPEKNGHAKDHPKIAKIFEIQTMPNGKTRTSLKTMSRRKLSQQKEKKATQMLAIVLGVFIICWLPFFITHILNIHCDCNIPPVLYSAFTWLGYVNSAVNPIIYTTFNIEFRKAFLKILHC
KiSS-1 receptor (Homo sapiens), sequence (Q969F8 whole entry, looked up): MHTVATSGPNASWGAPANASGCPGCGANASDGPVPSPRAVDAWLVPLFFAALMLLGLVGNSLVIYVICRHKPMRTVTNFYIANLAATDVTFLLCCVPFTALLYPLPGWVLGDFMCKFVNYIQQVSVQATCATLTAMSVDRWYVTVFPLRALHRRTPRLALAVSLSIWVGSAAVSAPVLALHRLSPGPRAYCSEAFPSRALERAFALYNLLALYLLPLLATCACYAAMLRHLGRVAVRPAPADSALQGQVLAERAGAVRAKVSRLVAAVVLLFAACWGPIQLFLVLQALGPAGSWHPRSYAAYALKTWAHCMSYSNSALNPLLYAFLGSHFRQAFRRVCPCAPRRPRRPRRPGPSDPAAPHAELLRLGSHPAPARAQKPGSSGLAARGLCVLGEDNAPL

O=C(O)[C@H](O)[C@@H](O)[C@H](O)[C@H](O)CO
not listed: [18] | [19]
inactive: all other assays above

COc1c(Cl)c(Cl)c(Cl)c(Cl)c1Cl
not listed: [12] | [19]
inactive: all other assays above

O=C1NC(=O)c2ccccc21
not listed: [14] | [19]
inactive: all other assays above

COc1ccc2[nH]cc(CCNC(C)=O)c2c1
not listed: [9] | [10] | [11] | [12]
inactive: all other assays above

Cc1occc(=O)c1O
not listed: [17] | [19]
inactive: all other assays above

CC(C)[C@@H]1CC[C@@H](C)C[C@H]1O
not listed: [19]
inactive: all other assays above
